Results published in PubChem BioAssay AID485346 (Sanford-Burnham Center for Chemical Genomics, 2010).
Out of some 330,000 compounds screened, about 10,000 (3%) were called active.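 How the source made its calls: active means inhibition of at least 50% at 8 µM in the primary screen; inactive means the rest.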 The full list was thinned out, with actives kept by preference.

target: Protein Mdm4 (Homo sapiens) + E3 ubiquitin-protein ligase Mdm2 (Homo sapiens) (UniProt O15151+Q00987); experiment: disruptors of Mdm2/MdmX RING complex – cell-based, luminescence, split luciferase, SaOS-2, uHTS, primary screen (AID 485346); details: SaOS-2 split-luciferase Mdm2/MdmX complementation, at 8 µM, stronger effect = higher value
Sequence (O15151 whole entry, looked up): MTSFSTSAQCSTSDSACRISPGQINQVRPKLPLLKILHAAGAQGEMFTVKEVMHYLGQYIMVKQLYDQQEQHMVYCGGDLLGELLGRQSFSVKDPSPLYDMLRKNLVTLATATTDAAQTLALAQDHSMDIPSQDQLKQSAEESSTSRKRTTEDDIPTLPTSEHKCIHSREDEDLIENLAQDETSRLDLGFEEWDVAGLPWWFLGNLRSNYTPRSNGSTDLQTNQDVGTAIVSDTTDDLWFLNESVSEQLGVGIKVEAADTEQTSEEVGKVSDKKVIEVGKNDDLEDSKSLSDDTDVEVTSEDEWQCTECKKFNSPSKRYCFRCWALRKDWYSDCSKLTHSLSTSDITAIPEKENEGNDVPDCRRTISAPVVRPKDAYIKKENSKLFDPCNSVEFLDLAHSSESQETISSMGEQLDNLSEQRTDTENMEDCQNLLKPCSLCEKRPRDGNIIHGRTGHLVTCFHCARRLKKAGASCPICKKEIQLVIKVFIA
Sequence (Q00987 whole entry, looked up): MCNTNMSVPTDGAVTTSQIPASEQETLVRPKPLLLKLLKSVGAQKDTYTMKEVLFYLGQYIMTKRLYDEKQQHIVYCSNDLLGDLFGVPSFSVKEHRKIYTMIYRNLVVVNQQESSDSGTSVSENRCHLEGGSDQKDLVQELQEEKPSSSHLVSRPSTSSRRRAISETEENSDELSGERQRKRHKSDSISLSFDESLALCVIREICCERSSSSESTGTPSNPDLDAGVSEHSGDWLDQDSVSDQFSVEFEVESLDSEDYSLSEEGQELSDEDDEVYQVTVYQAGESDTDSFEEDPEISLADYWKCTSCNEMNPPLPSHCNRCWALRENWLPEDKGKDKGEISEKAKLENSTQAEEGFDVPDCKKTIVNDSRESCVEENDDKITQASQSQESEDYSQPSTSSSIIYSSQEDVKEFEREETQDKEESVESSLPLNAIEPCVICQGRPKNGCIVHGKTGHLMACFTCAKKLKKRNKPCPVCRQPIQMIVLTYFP

inhibition, active:
O=[N+]([O-])c1ccc(Oc2ccc(F)cc2Br)c2ccncc12 78%
O=C(CC(O)(C(F)(F)F)C(F)(F)F)Nc1ccc(Cl)c(Cl)c1 83.5%
COc1cccc(-c2nnc(NC(=O)c3ccc(S(=O)(=O)N(CC(C)C)CC(C)C)cc3)o2)c1 72.2%
O=C(NCCN1CCOCC1)c1ccc(/C=C2\Sc3ccccc3N(Cc3ccc(F)cc3)C2=O)cc1 62.4%
COc1ccc(C(C[N+](=O)[O-])n2nc(C)cc2C)cc1 (centres undefined) 69.3%
CCOC(=O)/C=c1\s/c(=C\c2ccc(C#N)cc2)c(=O)n1CC(=O)Nc1cccc(C)c1C 78%
C=CCn1c(C)cc(C(=O)CN2C(=O)c3ccccc3C2=O)c1C 68%
CC12CCC(C(=O)N(NC(=O)c3ccccc3O)C1=O)C2(C)C (centres undefined) 61.1%
COc1cccc(CNC(=O)Cc2csc(Nc3nc(=S)[nH]c4ccccc34)n2)c1 60.5%
CC(NC(=O)Nc1ccccc1)C(c1cccs1)N1CCN(c2ccccc2)CC1 (centres undefined) 58.6%
CC(C)n1cnc2c(Nc3cccc(Cl)c3)nc(N(CCO)CCCO)nc21 88.9%
Cc1cc2oc3ccc(NCCC4CCCN4C)cc3c(=O)c2cc1C (centres undefined) 90%

inhibition, inactive:
CCOc1cc(NC(=S)NCCCN(C)C)c(OCC)cc1NC(=O)C1CC1 3.9%
COC(=O)[C@@H]1C[C@@]2(O)[C@H](O)[C@H](O)[C@H](O)C[C@H]2N1Cc1ccc(C)s1 7.36%
COC(=O)CCC(=O)N1CCCC(CO)(Cc2ccccc2)C1 (centres undefined) -73.8%
O=C(Nc1ccccn1)C1CCN(S(=O)(=O)c2ccccc2)CC1 -12.4%
CC1=C(C/C=C(\C)CCCC(C)CCCC(C)CCCC(C)C)C(=O)c2ccccc2C1=O (centres undefined) -7.28%
CCCN(CCC)c1c([N+](=O)[O-])c(=O)oc2ccccc12 -1.56%
CSc1nsc(NC(=O)Nc2ccccc2)n1 -31.4%
Cc1noc(C)c1C(=O)NCC1COc2ccccc2O1 (centres undefined) 26.4%
CCCN(CCC)S(=O)(=O)c1ccc(C(=O)NNC(=O)c2cc(OC)c(OC)c(OC)c2)cc1 -7.78%
C/C(=N\NC(=O)c1ccc(C)cc1)C1C(=O)c2ccccc2C1=O 1.09%
Cc1cccc(C(=O)Nc2ccccc2-c2nnn(CC(=O)Nc3ccc4c(c3)OCCO4)n2)c1 15.2%
O=C(N[C@H]1C/C=C\C(c2cccc(F)c2)N(Cc2ccccc2)C(=O)C1)OCC1c2ccccc2-c2ccccc21 (some centres undefined) 2.78%
COc1ccc(C2=NN(C(=O)c3cccnc3)C(c3ccccc3)C2)cc1 (centres undefined) 19.9%
Cc1cc(NC(=O)CSc2nc3cc(Cl)ccc3c(=O)n2Cc2ccco2)no1 40.1%
CCN(CC(=O)Nc1ccccc1C(=O)NC1CC1)Cc1cccs1 30.2%
O=C(COC(=O)CN1C(=O)C2CCCCC2C1=O)Nc1ccc(F)c(F)c1F (centres undefined) 34.5%
CC(=O)CCS(=O)(=O)c1ccc(C)c(C)c1 2.16%
COc1cccc(NC(=O)c2cc(S(=O)(=O)N3CCc4ccccc43)cn2C)c1 32%
Cc1cc(CNCc2c(C(=O)N(C)Cc3ccccc3)nc3ccccn23)nn1C 35.1%
CC1(C)C=Cc2c(ccc3c2OC[C@@H](c2ccc(O)cc2O)C3)O1 -97.4%
Fc1ccccc1Cn1cnc(NC(=S)NCCc2ccccc2)n1 45.1%
O=C(COC(=O)c1ccccn1)NNC(=O)c1ccc(Br)cc1 2.38%
Cc1ccc(-c2csc(NC(=O)Cn3[nH]c(=O)c4ccccc4c3=O)n2)cc1 31.2%
COc1cc(C2C(C#N)=C(N)Oc3n[nH]c(-c4ccccn4)c32)cc(OC)c1OC (centres undefined) 1.17%
COc1ccc(CC(=O)Nc2ccc(C(=O)NC(C)(C)C)cc2)cc1 -11.9%
COC(=O)c1ccc(Sc2ccc(F)cc2)c(N)c1 -11%
O=c1c2ccccc2[nH]c(=S)n1CCN1CCC(=C(c2ccc(F)cc2)c2ccc(F)cc2)CC1 -6.96%
COc1ccc(N(CC(=O)NC2CCCCCCC2)S(=O)(=O)c2c(C)nn(C)c2C)cc1 -2%
COc1ccc(-c2cc(C(=O)NCCCN3CCCC3=O)c3ccccc3n2)cc1OC 8.93%
CN(CCOc1ccccc1)C(=O)c1cc(-c2ccco2)nc2ccccc12 18.2%
O=c1oc2ccccc2c(CNc2ccccc2)c1[N+](=O)[O-] 7.52%
CC(=O)Nc1ccc(C(=O)/C=C/c2ccc[nH]2)cc1 1.87%
Cc1ccc(Nc2nc(CSc3nnc(-c4ccncc4)n3-c3ccccc3C)cs2)cc1 38.1%
CCC(C)NC(=O)c1ccc(N2CCC3(CC2)OCCO3)c([N+](=O)[O-])c1 (centres undefined) 10.6%
O=C(NCCc1ccccc1)Oc1ccc(Cl)cc1 11.2%
NC(=O)c1nsc(C(=O)N(CC(=O)NCc2ccc(F)cc2)Cc2ccco2)c1N 9.54%
O=C(COC(=O)C1(c2ccc(F)cc2)CCCC1)N1CCNC1=O 1.73%
CCOC(=O)CCCNC(=O)COC(=O)c1cc(Br)c(Br)s1 12%
CCOC(=O)N1CCC(N2Cc3cccc(C(=O)Nc4c(C)cccc4CC)c3C2=O)CC1 12.5%
CCC(C)Sc1nc2c(c(=O)[nH]c(=O)n2C)n1CC(O)COc1cccc2ccccc12 (centres undefined) 16.9%
CC1CC(=O)Nc2ccccc2N1C(=O)COc1ccc2cc(Br)ccc2c1 (centres undefined) 20%
CCOC(=O)C1=C(C)c2ccccc2OC1(C)C(=O)OCC (centres undefined) 11.2%
Cn1c(Nc2cccc(Cl)c2)nc2ccccc21 -18.1%
COc1ccc(C/C(C)=N/NC(=O)c2ccncc2)cc1 -14.9%
CCCCSc1nnc2c(n1)OC=Nc1ccccc1-2 -25.2%
Cc1ccc(CNC(=O)CCCNC(=O)c2ccc(Cl)cc2)n1C 22.5%
Cc1ccc(S(=O)(=O)N2CC(O)C[C@H]2C(=O)OCC(=O)Nc2ccc(N3CCOCC3)cc2)cc1C (some centres undefined) 31.1%
